Screening results as filed in PubChem.
Only some compounds are listed: those with a hit (about 27% of all), similar ones and a draw of the others.
CYP2C9 act = CYP2C9 (human) activation; 1.4% of 96,000 active; activation factor at 5 µM; AID 1024; recombinant CYP2C9, luciferin-H conversion, luminescence; stronger effect = higher value; factor 1 = untreated enzyme, 0 = blocked; P11712;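 active = activation factor of 2 or more for CYP2C9 at a 5 µM dose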;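 note: 0 = sulfaphenazole-blocked wells and 1 = vehicle-only wells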
sEH inh = inhibitors of human soluble epoxide hydrolase | P34913 | recombinant human sEH enzymatic activity assay | inhibition, % at 2 µM | 0.34% of 91,000 active | AID 707; in the data active = inhibition above about 80%
CYP2C19 activ = cytochrome P450 2C19 (human) activation. P33261. recombinant CYP2C19, luciferin-H EGE luminescence; stronger effect = higher value; 0 = fully inhibited enzyme, 1 = untreated enzyme. activation factor at 5 µM. 96,000 tested, under 10 active. AID 1025;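 active = activation factor of at least 2 at 5 µM in the primary screen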;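 note: 0 = wells with 2.5 mM tranylcypromine and 1 = vehicle-only wells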
Target sequence (P33261 whole entry, looked up): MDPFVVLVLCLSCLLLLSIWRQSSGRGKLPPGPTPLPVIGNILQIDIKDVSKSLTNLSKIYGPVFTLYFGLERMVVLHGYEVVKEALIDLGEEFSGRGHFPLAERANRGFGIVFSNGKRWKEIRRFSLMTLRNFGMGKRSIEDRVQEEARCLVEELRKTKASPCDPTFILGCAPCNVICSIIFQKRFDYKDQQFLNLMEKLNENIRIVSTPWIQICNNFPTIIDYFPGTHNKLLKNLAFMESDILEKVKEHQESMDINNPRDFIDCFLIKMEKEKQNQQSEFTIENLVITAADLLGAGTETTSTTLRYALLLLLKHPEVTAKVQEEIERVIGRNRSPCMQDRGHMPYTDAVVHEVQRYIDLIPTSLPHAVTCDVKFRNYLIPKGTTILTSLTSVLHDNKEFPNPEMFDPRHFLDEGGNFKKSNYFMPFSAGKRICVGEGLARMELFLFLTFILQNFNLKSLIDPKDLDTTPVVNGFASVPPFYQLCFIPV
CYP2C9 inhib = inhibitors of human CYP2C9. inhibition, % at 5 µM. AID 777. CYP2C9 Supersomes, luciferin-H conversion, luminescence. 20% of 96,000 active;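 active = blocking of liver enzyme CYP2C9 beyond about 50% at 5 µM, limit read from the data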
sEH activator = increases human soluble epoxide hydrolase activity; P34913; 0.04% of 91,000 active; purified human sEH enzymatic activity, activator screen; activation, % at 2 µM; in the data active = activation above about 37%
CYP2C19 inh = inhibitors of human CYP2C19. CYP2C19 Supersomes, luciferin-H EGE luminescence, 30 min. inhibition, % at 5 µM. 21% of 96,000 active. AID 778;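 active = CYP2C19 inhibition above a set limit at 5 µM in the primary screen, cut at about 50% in these data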;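 note: plate controls were negative control wells for no effect and 2.5 mM tranylcypromine positive control for full effect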
Starred values were filed as active, the others as inactive; / = not tested or not shown.

SMILES | CYP2C9 act | sEH inh | CYP2C19 activ | CYP2C9 inhib | sEH activator | CYP2C19 inh
O=C(NC1CCCC1)c1cccc(NC(=O)c2ccco2)c1 | 0.5 | 4 | 1 | 45 | -4 | -1
CC(=O)N(CN1C(=O)c2ccccc2C1=O)c1cccc(C)c1 | 0.7 | 5 | 0 | 26 | -5 | 97*
CCOC(=O)N1CCC(N2C(=O)c3ccccc3C2Nc2ccccc2)CC1 (stereo not given) | 0.2 | 8 | 0.4 | 80* | -10 | 65*
Nc1ccc(C(=O)c2ccccc2C(=O)O)cc1Cl | 1 | -3 | 0.9 | 1 | 3 | 7
COC(=O)C(NC(=O)c1ccco1)(Nc1nc(C)cs1)C(F)(F)F (stereo not given) | 0.7 | / | 0.7 | 31 | / | 33
CC(C)(C)c1ccc(S(=O)(=O)Nc2cccnc2)cc1 | 0.9 | -21 | 0.4 | 14 | 22 | 62*
CC(C)Oc1ccc(CNC(=O)CC(c2ccccc2)c2cc(Cl)ccc2O)cc1 (stereo not given) | 0 | 3 | 0.1 | 96* | 0 | 87*
CCC(=O)Nc1c2c(nn1-c1ccccc1C)CSC2 | / | 9 | / | / | -5 | /
C=CCN1C(=O)/C(=C2/Sc3ccccc3N2C)SC1=Nc1ccccc1C | 0.4 | -3 | 0.6 | 56* | 5 | 39
COc1cc(-c2cc(N)n(S(=O)(=O)c3ccccc3)n2)cc(OC)c1OC | 0 | -1 | 0 | 98* | -2 | 96*
COc1ccc(-c2nnc3sc(-c4ccccn4)nn23)cc1 | 0.4 | / | 0.6 | 57* | / | 39
COc1ccc(S(=O)(=O)N2N=C(C)Oc3ccccc3C2=O)cc1 | 0.9 | -4 | 0.4 | 9 | 3 | 65*
COc1cc(Cn2c(N)c(C#N)c3nc4ccccc4nc32)cc(OC)c1 | 0.4 | -4 | 1.1 | 56* | 2 | -6
Cc1nc2ccccc2cc1OCc1ccc(Cl)cc1 | 0.8 | / | 1 | 25 | / | 1
CCCOc1ccc(C2C(C#N)=C(N)Oc3nc[nH]c(=O)c32)cc1OC (stereo not given) | 0.9 | 4 | 1 | 11 | -6 | 2
Cc1ccc(C)c(S(=O)(=O)NC(CC(C)C)C(=O)O)c1 (stereo not given) | 0.9 | 1 | 0.9 | 11 | -4 | 8
Cc1ccc(CNS(=O)(=O)c2ccc3oc(C(=O)O)c(C)c3c2)cc1 | 0.3 | -2 | 1.1 | 67* | 0 | -11
CN1/C(=C/C(=O)c2nc(S(C)(=O)=O)ncc2Cl)C(C)(C)c2ccccc21 | 0.7 | -14 | 0.9 | 32 | 13 | 9
CSc1nsc(SC)c1C(=O)NCCNS(=O)(=O)c1ccc(C)cc1 | 0.5 | -8 | 0.8 | 45 | 5 | 19
CC(=O)Nc1ccc(S(=O)(=O)N(Cc2ccccc2)C(C)C)cc1 | 0.3 | 2 | 0.5 | 67* | -2 | 52*
CCOc1cccc(C2C(C#N)=C(N)Oc3cc(C)oc(=O)c32)c1OCC (stereo not given) | 0.1 | -10 | 0.8 | 90* | 11 | 21
N#CC(Nc1ccccc1)c1ccccc1OCc1ccccc1 (stereo not given) | 0.1 | 2 | 0.1 | 89* | 1 | 86*
COc1ccccc1Oc1cc(C#N)c(C#N)cc1-n1nnc2ccccc21 | 0.9 | -11 | 1 | 13 | 10 | -1
COc1ccc(OC)c(C2CC(=O)c3c([nH]c(C(=O)OCC4CCCO4)c3C)C2)c1 (stereo not given) | 0.3 | 7 | 0.6 | 66* | -7 | 36
O=C(O)CCc1ccc(-c2ccccc2)n1Cc1ccco1 | 0.5 | 10 | 0.4 | 47 | -9 | 63*
COc1ccc(NC(=O)CN2CCN(S(=O)(=O)c3ccc(Cl)cc3)CC2)cc1 | 0.8 | 0 | 0.2 | 22 | 0 | 81*
COc1ccc(NC(=O)c2ccc(C(=O)c3cc(OC)ccc3OC)cc2)cc1 | 0.9 | 8 | 1 | 11 | -5 | 0
OCCN1CCN(c2nc(NCc3ccco3)c3ccccc3n2)CC1 | / | -3 | / | / | 5 | /
O=C(NCc1cc(C(F)(F)F)cc(C(F)(F)F)c1)C12CN(Cc3ccccc3)CC1C(c1cccc([N+](=O)[O-])c1)=NO2 (stereo not given) | 0.6 | 4 | 0.7 | 36 | -6 | 26
COc1ccc(CCNc2oc(Cc3ccccc3)nc2C#N)cc1OC | 0.5 | 2 | 0.3 | 50* | -2 | 75*
